This passage reports growth inhibition results from PubChem BioAssay (NCI).

Experiment [1] is described as follows: NCI Yeast Anticancer Drug Screen. Data for the rad50 strain (AID 155).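 Note: 0% = growth of vehicle-only cultures of the same strain.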 The following applies: S. cerevisiae rad50 strain growth inhibition; at 50.0 µM; active compounds read high. The essentials: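 Relative growth inhibition (compound vs vehicle) was measured in yeast with a defined repair-gene alteration.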
Experiment [2] can be described thus: NCI Yeast Anticancer Drug Screen. Data for the mec2-1 strain (AID 157). The following applies: S. cerevisiae mec2-1 strain, at 50.0 µM, active compounds read high. The method, boiled down:
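Growth inhibition is read against vehicle-treated controls after compound exposure of the mec2-1 yeast strain, which is defective in DNA damage repair or cell cycle control.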

Experiment [3] can be described thus: NCI Yeast Anticancer Drug Screen. Data for the sgs1 mgt1 strain (AID 161).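 Note: 0% = growth of cultures given vehicle only.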 To be noted: S. cerevisiae sgs1 mgt1 strain, at 50.0 µM, active compounds read high. The essentials:
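Percent growth inhibition was derived by comparing compound-exposed mutant yeast with vehicle-exposed cultures. The strain carries alterations in DNA damage repair.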

A short description of experiment [4]: NCI Yeast Anticancer Drug Screen. Data for the cln2 rad14 strain (AID 165).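 Note: 0% = growth equal to vehicle treated cultures.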 The following applies: S. cerevisiae cln2 rad14 strain, at 50.0 µM, active compounds read high. The method, boiled down: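 Growth inhibition, relative to vehicle-treated controls, is the read-out. The test organism is a yeast strain with defined genetic alterations, cln2 rad14.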
Experiment [5] in a line: NCI Yeast Anticancer Drug Screen. Data for the bub3 strain (AID 167). To be noted: S. cerevisiae bub3 mutant strain, at 50.0 µM, active compounds read high. The method, boiled down: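 Screening used yeast with an engineered genetic alteration affecting cell cycle control. Compound-exposed cultures were compared with vehicle cultures, and reduced growth was taken as inhibition.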

Experiment [6] can be described thus: NCI Yeast Anticancer Drug Screen. Data for the mlh1 rad18 strain (AID 175). The following applies: S. cerevisiae mlh1 rad18 strain growth inhibition; at 50.0 µM; active compounds read high. The essentials:
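Cells of a genetically altered yeast strain, deficient in DNA damage repair, were treated with compound. Their growth was then compared with that of vehicle-treated cultures to give inhibition.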

Where “and” joins values, the source holds several entries; their conditions need not be identical. Equal values may be shown once. This is part of a sample that, as a whole, favours compounds with a hit. Of some 79,000 tested, about 15% had one in any assay. Unmarked numbers belong to inactive results. Calls of active or inactive are those of the source. Cut-off read from the data, not from the text of the source: active = growth inhibition above about 70%; inactive = the rest.

For the compound `[CH3][Sn]([CH3])([CH3])[S]C(=S)N1CCOCC1`, the growth inhibition in experiment [1] was 98.7% (active); in experiment [2], 90% (active); in experiment [3], 98.2% (active); in experiment [4] it was 94.2% (active); in experiment [5], 98.5% (active); in experiment [6] it was 98.5% (active).

As for `COP(=O)(OC)C(=O)c1ccc(C)cc1`, the growth inhibition in experiment [1] was 14.7%; in experiment [2], -6.05%; in experiment [3], 1.55%; in experiment [4] it was -36.8%; in experiment [5], 15.9%; in experiment [6], -7%.

Regarding `CC(=N\O)/C(C)=N/O.CC(=N\O)/C(C)=N/O.[Ni]`, the growth inhibition in experiment [1] was -5.1%; in experiment [2], 3.6%; in experiment [3] it was -7.35%; in experiment [4], 0.95%; in experiment [5], 5.4%; in experiment [6], -10.9%.

For `CC(N)C(O)c1ccc(O)cc1` (centres undefined), the growth inhibition in experiment [1] is -14%; in experiment [2] it was -12%; in experiment [3], -21.1%; in experiment [4] it was -4.95%; in experiment [5], -39.2%; in experiment [6], -44%.

Turning to `CC(CN1CCCCCC1)C(C#N)(c1ccccc1)c1ccccc1` (centres undefined), the growth inhibition in experiment [1] was 7.4%; in experiment [2], 13.2%; in experiment [3] it was 25.4%; in experiment [4], 49.5%; in experiment [5], 46%; in experiment [6], 10.3%.

Turning to `Cc1cc2[nH]c3c(C#N)c(OC(=O)N(C)C)c(C)c(=O)n3c2cc1C`, the growth inhibition was 37.3% in experiment [1]; 22.3% in experiment [2]; 31.6% in experiment [3]; 17.1% in experiment [4]; 27.9% in experiment [5]; 39% in experiment [6].

Regarding `COc1cc(C2c3cc4c(cc3OC(NCCO)C2C)OCO4)cc(OC)c1O` (centres undefined), the growth inhibition is 6.1% in experiment [1]; -11.5% in experiment [2]; -14.3% in experiment [3]; 9.25% in experiment [4]; -18.1% in experiment [5]; -0.65% in experiment [6].

As for `CNC(=O)Oc1cccc(NC(=O)OC(C)(C)C)c1`, the growth inhibition in experiment [1] was 3.5%; in experiment [2], 14.8%; in experiment [3], 27.1%; in experiment [4], 1.45%; in experiment [5] it was 29.1%; in experiment [6], 15.1%.

For the compound `CC(CC(C#N)(c1ccccc1)c1ccccc1)N1CCCCC1` (centres undefined), the growth inhibition in experiment [1] was 27.6%; in experiment [2], 14%; in experiment [3] it was -22.9%; in experiment [4], 12.1%; in experiment [5], 33.5%; in experiment [6], 27.4%.

Regarding `CC12CCC3C(CCC4(C)CC(OC(=O)Cc5ccc(N(CCCl)CCCl)cc5)CCC34C)C1CCC2=O` (centres undefined), the growth inhibition was -10.4% in experiment [1]; 2.85% in experiment [2]; -2.3% in experiment [3]; -1.4% in experiment [4]; -4.8% in experiment [5]; 3.65% in experiment [6].

Consider `CC1(C)SC2C(NC(=O)COc3ccccc3)C(=O)N2C1C(=O)O` (centres undefined) (tested in a mixture with another compound), for which the growth inhibition in experiment [1] is -3.75%; in experiment [2] it was 8.1%; in experiment [3], 2.3%; in experiment [4], -24.4%; in experiment [5], -2.15%; in experiment [6], 10%.

For the compound `CN(C)C(=S)Oc1ccc(S(=O)(=O)F)cc1`, the growth inhibition in experiment [1] was 34.2%; in experiment [2], 17.2%; in experiment [3], 14.6%; in experiment [4] it was 22.6%; in experiment [5], 8.65%; in experiment [6], 20.9%.

As for `CCOC(=O)C1C(=O)C(=O)N2CCc3c([nH]c4ccccc34)C12` (centres undefined), the growth inhibition in experiment [1] was 17.5%; in experiment [2] it was 7.55%; in experiment [3], 34%; in experiment [4], 12.4%; in experiment [5], -3%; in experiment [6] it was 15.6%.

On to `C[N+](CCCl)(CCCl)Cc1cc([N+](=O)[O-])cc([N+](=O)[O-])c1`, for which the growth inhibition in experiment [1] is -6.05%; in experiment [2], -3.05%; in experiment [3], 8.9%; in experiment [4], -8.6%; in experiment [5], -1.25%; in experiment [6] it was 5.95%.

Regarding `CCOC(=O)/C=C1\Nc2ccccc2C(c2ccccc2)=NC1OC(C)=O` (centres undefined), the growth inhibition is 39.1% in experiment [1]; -20.6% in experiment [2]; 22.6% in experiment [3]; 23.6% in experiment [4]; -13.7% in experiment [5]; -9% in experiment [6].

With `COC(=O)C1=NNC2(c3ccccc3Sc3ccccc32)C1C(=O)OC` (centres undefined), the growth inhibition in experiment [1] is -8.95%; in experiment [2], -8.25%; in experiment [3], -12.5%; in experiment [4] it was 25.5%; in experiment [5], -18.9%; in experiment [6], -11.8%.

Consider `CCOC(=O)C(C(=O)OCC)P(=S)(S)c1ccccc1` (centres undefined), for which the growth inhibition in experiment [1] was 6.2%; in experiment [2] it was -33.9%; in experiment [3], -11.2%; in experiment [4], 9.2%; in experiment [5] it was -9.6%; in experiment [6], -10.1%.

As to `Clc1ccc(N=P(c2ccccc2)(c2ccccc2)c2ccccc2)cc1.[Cl][Co][Cl]`, the growth inhibition was 49% in experiment [1]; 11.1% in experiment [2]; 44.5% in experiment [3]; 18.1% in experiment [4]; 22.1% in experiment [5]; 14.6% in experiment [6].

`CC(C)CC(N)C(=O)O` (centres undefined): the growth inhibition in experiment [1] was -6% and -19.2%; in experiment [2], -4.8% and 9.15%; in experiment [3], -3.25% and -31.2%; in experiment [4], -11.1% and -34%; in experiment [5] it was 5.7% and -8.45%; in experiment [6], 6.15% and -40.9%.
